Measurements: the supplement of paper PMC9925115
± gives the uncertainty stated by the source.

test system: FLX1; test: cell viability z-score within plate (CellTiter-Glo), mean of 3 biological replicates; higher = higher viability relative to plate (less growth inhibition); details: 2 µM; time (hr): 120
Description: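 FLX1 fibrolamellar carcinoma cells (DNAJB1-PRKACA fusion), 600 cells/well in 384-well plates, treated with a Selleck kinase inhibitor library (L1200) at 2 uM for 5 days (120 hr); viability by CellTiter-Glo. A z-score was computed within each plate and averaged over three biological replicates.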

| SMILES | cell viability z-score within plate |
| --- | --- |
| CC(C)(C)c1cc(C=C(C#N)C#N)cc(C(C)(C)C)c1O [Tyrphostin 9] | 0.448 ± 0.24 |
| Cn1cc(C2=C(c3cn(C4CCN(Cc5ccccn5)CC4)c4ccccc34)C(=O)NC2=O)c2ccccc21 | -2.47 ± 0.57 |
| Cc1ccccc1-n1c(Cn2ncc3c(N)ncnc32)nc2cccc(C)c2c1=O | 0.16 ± 0.68 |
| CCN1CCN(C(=O)Cc2ccc(Nc3ncc(F)c(Nc4ccc(C(=O)Nc5ccccc5Cl)cc4)n3)cc2)CC1 [Aurora A Inhibitor I] | -0.367 ± 0.29 |
| O=c1[nH]c2ccc(Cl)cc2c(N[C@@H]2CN3CCC2CC3)c1-c1nc2ccccc2[nH]1 | 0.562 ± 0.43 |
| CC(C)(C)c1cc(C=C(C#N)C#N)cc(Br)c1O | -0.784 ± 0.7 |
